Assay outcomes: PubChem, National Center for Advancing Translational Sciences (NCATS)
Hits are enriched below; roughly 21% of the tested compounds scored in any of these assays.
Pf growth 96h – Primary qHTS for delayed death inhibitors of the malarial parasite plastid, 96 hour incubation; P. falciparum luciferase reporter growth, 96 h; Potency, µM (series often up to 28.7 µM), inactives show at the top dose activity change, negative = inhibition, actives largely listed as inhibitors; 320,000 tested, 6.9% active; AID 504834, 2011; active means well fitted inhibition curve with a large enough effect; inconclusive means small, poorly fitted or top-dose-only effect, or another doubt; inactive means no such curve, though single readings can be large or run the other way; further: potency means the concentration at half of the fitted maximal effect; on the % scale 0 is the no-effect control and ±100 the full control effect
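P. falciparum expressing integrated firefly luciferase grown in erythrocytes (2% hematocrit, 0.05% parasitemia final) with compounds for 96 hours at 37 C, 5% CO2. Growth inhibition read as loss of luminescence after adding luciferase detection reagent.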
Shiga toxin inh – A qHTS for Small Molecule Inhibitors of Shiga Toxin; Vero cells, Shiga toxin protein synthesis inhibition reporter; inhibition, % at 38.7 µM; 290,000 tested, 9.2% active; AID 2315, 2010; in the data active means inhibition mostly above about 28%, no sharp cut-off; inactive means mostly below about 43%; further: 0% is about no effect
NS1 function inh – qHTS Assay for Inhibitors of Influenza NS1 Protein Function. Potency, µM (titrated, usually from 46.1 µM), for inactives: at the highest dose activity, positive = more growth. AID 2326, 2010. 270,000 tested, 0.4% active; further: potency means the concentration at half of the fitted maximal effect; actives are rising curves; nearly all actives have a fitted effect of over 50% in size
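Read-out: OD600 growth recovery of NS1-expressing budding yeast. Cells grown overnight at 30C in -URA glucose medium, washed, resuspended and diluted 1:100 in 2% galactose assay medium, pH 6.0. Same strain lacking NS1 served as positive control.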
Pf growth 48h – Primary qHTS for delayed death inhibitors of the malarial parasite plastid, 48 hour incubation; P. falciparum luciferase growth in erythrocytes, 48 h; AID 504832, 2011; 310,000 tested, 5.9% active; Potency, µM (highest dose often 28.7 µM), for the others: top-dose activity change, negative = inhibition, hits mostly inhibitors; active means well fitted inhibition curve with a large enough effect; inconclusive means small, poorly fitted or top-dose-only effect, or another doubt; inactive means no such curve, though single readings can be large or run the other way; further: potency means the concentration at half of the fitted maximal effect; on the % scale 0 is the no-effect control and ±100 the full control effect
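In quantitative HTS format, infected erythrocytes bearing luciferase-reporter parasites were treated for a single generation at 37 C. Luminescence after adding detection reagent served as the growth measure.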
SARS PLpro yeast – qHTS of Yeast-based Assay for SARS-CoV PLP; S. cerevisiae expressing SARS-CoV PLpro, growth rescue; Potency, µM (top dose mostly 32.9 µM), for the others: top-dose activity, positive = growth rescue, usual class: activators; 330,000 tested, 0.19% active; further: potency means the concentration at half of the fitted maximal effect; 0% is about no effect; nearly all actives have a fitted effect of over 55% in size
CHX counter – Cycloheximide Counterscreen for Small Molecule Inhibitors of Shiga Toxin; max response, %; 300,000 tested, 12% active; cell reporter, cycloheximide protein synthesis inhibition counterscreen; in the data active means max response mostly above about 13%, no sharp cut-off; inactive means mostly below about 14%; further: read at 38.3 µM for the half of the compounds with a filed dose; 0% is about no effect
* hit, by the source's call; i = inactive; ? = inconclusive; . = no result shown; [ ] = another dose, or the depositor's remark. Unless noted, the call rests on the fitted dose curve.

SMILES | Pf growth 96h | Shiga toxin inh | NS1 function inh | Pf growth 48h | SARS PLpro yeast | CHX counter
Cn1c(=S)[nH]c2cccnc21 | 8.3µM* | -9 | 6% | 15% | -4% | 1
CN1CCN(C2Cc3ccccc3Sc3ccc(Cl)cc32)CC1 (stereo not given) | 17µM* | . | -35% | 13µM* | . | .
COc1ccc(C)cc1NC(=O)CCNS(=O)(=O)c1ccc2c(c1)CC(C)N2C(C)=O (stereo not given) | ? | -5 | 0% | 4% | -6% | -2
COc1ccc(/C=N/NC(=O)c2cc(-c3ccccc3OC(C)C)nc3ccccc23)cc1CN1CCOCC1 | 2% | 12 | 0% | 3% | -2% | -2
O=c1c2ccccc2nnn1Cc1nnc(-c2ccccc2Br)o1 | 98% | 128* | -101% | 32% | -8% | 44*
COc1ccc(-c2nsc3c(N4CCN(S(=O)(=O)c5ccccc5)CC4)ncnc23)cc1 | -19% | 2 | -4% | 35% | 3% | -3
Cc1onc(-c2ccccc2Cl)c1C(=O)OCC(=O)c1ccc[nH]1 | -8% | . | . | ? | 1% | .
COc1cc(/C=C/C(=O)OCc2csc(CC(=O)Nc3ccc(C)cc3)n2)ccc1OCC#N | 13µM* | . | . | ? | 2% | .
O=C(N/N=C\c1ccc(OC(=O)c2ccco2)cc1)c1ccc(Cl)cc1 | 28% | -8 | 4% | 52% | -1% | -2
O=C(CSc1nnc(NC(=O)c2cccc(F)c2)s1)NC1CC1 | 42% | -7 | 10% | 42% | 2% | -5
CC(C)(C)c1ccc(C(=O)NC(=S)N2CCCCCC2)cc1 | ? | 35 | -87% | ? | -15% | 20*
CC1CCC(NC(=O)COC(=O)CNC(=O)c2ccc3ccccc3c2)CC1 (stereo not given) | -16% | . | . | 2% | -1% | .
COc1ccc(-n2cc(CNCCCn3ccnc3)c(-c3cccc(F)c3)n2)cc1 | -13% | 5 | 2% | 1.5µM* | 0% | 1
Cc1cc2c(=O)n(C)c(SCC(=O)Nc3ccccc3)nc2s1 | 38% | 55* | 7% | ? | -4% | 22*
COc1ccccc1N1CCN(C2CCN(C(=O)COc3cccc(C)c3)CC2)CC1 | ? | -5 | -4% | ? | -18% | -4
C=CC[C@H](CC(=O)NCCO)C(=O)N[C@@H](COC(=O)[C@H](CC=C)CC(=O)OC(C)(C)C)Cc1c[nH]c2ccccc12 | . | . | . | . | 9% | .
CN(C(=O)/C=C/c1ccc([N+](=O)[O-])s1)c1ccccc1 | ? | 64 | . | ? | -2% | 10
Oc1ccc(C[C@@H]2CNCCN2CCc2cc(C(F)(F)F)cc(C(F)(F)F)c2)cc1 | ? | . | . | 8.3µM* | -12% | .
Cc1ccc2c(c1)[C@H]1[C@H](CO2)[C@H](c2ccccc2)[C@]2(C)C(=O)N(Cc3ccccc3)CC(=O)N12 | . | . | . | . | -6% | .
CCN(CC(=O)Nc1c(C(=O)OC)[nH]c2ccccc12)c1ccc2c(c1)OCO2 | ? | 8 | 17% | 10µM* | -7% | 4
CC(=O)Nc1ccc2nc(NC(=O)c3ccco3)sc2c1 | ? | 36* | -7% | 174% | -17% | 25*
Cc1cccc(CSc2nc3ccncc3n2CC(=O)Nc2ccc(C)c(C)c2)c1 | 3.7µM* | 29 | 25% | 1% | -1% | 27*
COc1ccc(OC)c(C2CC(c3ccccc3)=NN2C(=S)Nc2ccccc2)c1 (stereo not given) | ? | 31 | 3% | 2.3µM* | -1% | 8
C=CCOC(=O)C1=C(C)NC(=O)NC1c1cn(-c2ccccc2)nc1-c1cccs1 (stereo not given) | ? | -4 | -52% | 15µM* | -25% | -1
COC(=O)C(C)N1C(=O)S/C(=C\c2ccc(-c3ccc(C(=O)O)cc3C)o2)C1=O (stereo not given) | 5% | 89* | 2% | 31% | -1% | 44*
SMILES | Pf growth 96h | Shiga toxin inh | NS1 function inh | Pf growth 48h | SARS PLpro yeast | CHX counter
COc1ccccc1CNC(=O)C1CC(c2ccccc2C(F)(F)F)=NO1 (stereo not given) | 18% | 3 | -3% | -16% | -2% | -2
COC(=O)c1ccc(OCc2cc(=O)n3ccsc3n2)cc1 | 128% | 142* | -8% | 52% | 3% | 49*
N/C(=N\OC(=O)c1cccc(Br)c1)c1ccc(Br)cc1 | 1.9µM* | 0 | -8% | 48% | -6% | -1
O=C(NNC(=O)c1ccccc1Cl)c1ccccc1Cl | 23% | 17 | 3% | 51% | 1% | 18*
Cc1ccc2nc(SCn3nnc4ccccc4c3=O)[nH]c2c1 | 80% | 98* | 15% | 133% | 1% | 65*
CCN(CC)C(=O)C1CCCN(C(=O)Nc2ccccc2)C1 (stereo not given) | ? | 31 | -54% | . | 22% | 4
COCCN(C(=O)COC(=O)C(c1ccccc1)c1ccccc1)c1c(N)n(Cc2ccccc2)c(=O)[nH]c1=O | 7.4µM* | . | . | 10µM* | 2% | .
Cc1cccc(C#Cc2ccccc2)n1 | 154% | . | -8% | 102% | . | .
CC(/C=C/c1ccc(O)cc1)=N/O | ? | 28* | 0% | ? | -10% | 19*
CCCCN(C)C(=O)Cn1ncc2c3ccccc3n(CCC)c2c1=O | 9% | -3 | 4% | ? | 2% | 19
CSc1ccccc1C(=O)NCCOc1ccccc1C | -20%[1.15 µM] | 2 | . | ? | 0% | -1
COc1cccc(C(=O)c2sc(NC(C)C)nc2N)c1 | ? | 51* | 7% | ? | -5% | 36*
O=C1c2ccccc2NC(c2ccccc2)N1/N=C/c1ccccc1 (stereo not given) | i | 37 | -37% | 275% | -11% | 10
C#CCN(CC=C)C(=O)c1ccc2nc(C3CCCCC3)oc2c1 | ? | 57 | -14% | 1% | -4% | 19*
CCOc1ccc2[nH]c3c(NCCN(CC)CC)ncnc3c2c1 | 2.1µM* | 2 | 0% | 2.3µM* | -5% | -3
CC(=O)NC1=NN(C(C)=O)C(c2ccccn2)S1 (stereo not given) | 218% | -5 | 2% | 14% | 1% | 1
CC(=O)c1ccc(N2CCN(C(=O)CCCn3c(=S)[nH]c4cc5c(cc4c3=O)OCO5)CC2)cc1 | 22% | -6 | ? | 12µM* | -7% | -3
CCOC(=O)c1nc(NCCc2ccccc2)sc1C | -10% | 133* | . | 31% | -4% | 53*
CCn1cc(C(=O)NCCC(=O)NC(C)C)c(=O)c2cc3c(cc21)OCO3 | 2% | -2 | 5% | 19% | 3% | 1
O=C(Nc1ccccc1)c1ccc(=O)n(Cc2ccc(F)c(F)c2)c1 | ? | -13 | -5% | -18% | 3% | 1
